KB-3-1 tox – qHTS assay for MDR1-selective chemotherapeutics: Primary screen using the parental adenocarcinoma cell KB-3-1; hit rate 1.4% among 400,000; Potency, µM (highest dose often 46.1 µM), hits mostly cytotoxic; AID 1347075, 2019; KB-3-1 viability, CellTiter-Glo ATP luminescence, 72 h; note: potency is the fitted concentration of half-maximal effect; nearly all actives have a fitted effect of over 60% in size
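KB-3-1 parental drug-naive adenocarcinoma cells in DMEM/10% FBS, incubated 72 h at 37 C with pin-transferred compounds across a concentration series. Viability by CellTiter-Glo luminescence; concentration-response curves fitted after normalization.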
KB-V1 MDR tox – qHTS assay for MDR1-selective chemotherapeutics: Primary screen using the drug-selected MDR subline cells KB-V1; KB-V1 MDR cells viability, CellTiter-Glo, 72 h; Potency, µM (titrated, usually from 46.1 µM), usual class: cytotoxic; hit rate 3.4% among 400,000; note: potency is the fitted concentration of half-maximal effect; nearly all actives have a fitted effect of over 60% in size
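KB-V1, DMEM (no phenol red) + 10% FBS; cpd pin-transferred, titration series; 72 h, 37 degrees C; CellTiter-Glo, luminescence. Data normalized, curve-fit.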
HT1080-NT tox – qHTS for induction of synthetic lethality in tumor cells producing 2HG: qHTS for the HT-1080-NT fibrosarcoma cell line; HT-1080-NT fibrosarcoma viability, CellTiter-Glo ATP luminescence, 48 h; Potency, µM (top dose mostly 46.1 µM), inactives show top-dose activity, negative = less viability, actives largely listed as cytotoxic; hit rate 1.6% among 360,000; AID 686970, 2013;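 note: NT is the 2HG producing partner of a matched IDH1 knockdown line; potency is the fitted concentration of half-maximal effect; 0% = DMSO-treated cells and -100% = media-only wells without cells; nearly all actives have a fitted effect of over 55% in size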
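HT-1080-NT fibrosarcoma cells (2HG-overproducing), 750 cells/well in RPMI with 5% FBS, dosed after 2 h and incubated 48 h at 37C. CellTiter-Glo luminescence normalized to DMSO and no-cell wells; concentration-response curves fitted and classed.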
HT1080 IDH1KD tx – qHTS for induction of synthetic lethality in tumor cells producing 2HG: qHTS for the HT-1080-IDH1KD cell line. HT-1080 IDH1 knockdown viability, ATP luminescence, 48 h. Potency, µM (highest dose often 46.1 µM), inactives show at the highest dose activity, negative = toxicity, most hits filed as cytotoxic. hit rate 2% among 360,000. AID 686971, 2013;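 note: potency is the fitted concentration of half-maximal effect; 0% = DMSO wells and -100% = cell-free medium wells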
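Knockdown cells (IDH1KD HT-1080) received compounds 2 h after plating at 750 cells/well and were kept 48 h at 37 °C in 5% FBS RPMI. A CellTiter-Glo luminescence read gave % activity for curve fitting.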
IL-1B inflam inh – qHTS for Inhibitors of Inflammasome Signaling: IL-1-beta AlphaLISA Primary Screen; THP-1 LPS/ATP IL-1B secretion, AlphaLISA, 16 h; stronger effect = lower value; activity change, % at 57.5 µM; hit rate 4.7% among 360,000; in the data active = activity change below about -50%; inconclusive = mostly about -30% to -49%
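Secreted IL-1B measured by AlphaLISA bead assay after 16 h compound exposure of THP-1 cells; compounds (final up to 57.5 uM) added 1 h before LPS (250 ng/mL) and ATP (1.25 mM) stimulation; lower signal means less secretion.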
Numbers without * were called inactive; i = inactive; ? = inconclusive; nt = no result shown. Compounds with a hit are over-represented: about 8.8% of the library has one in this group of screens. Unless noted, calls come from the whole dose curve; as a rule, active = well fitted curve in the direction sought with a large enough effect; inconclusive = small, poorly fitted or top-dose-only effect, or another doubt; inactive = no such curve, though single readings can be large; an effect the other way counts as inactive or inconclusive. Unless noted, % is set by controls: 0 for no effect and ±100 for the full control effect.

SMILES | KB-3-1 tox | KB-V1 MDR tox | HT1080-NT tox | HT1080 IDH1KD tx | IL-1B inflam inh
OCCNc1nc(SCc2ccccc2)nc2sc3c(c12)CCC3 | i | 7.3µM* | -14% | -28% | -14
COc1cccc(CNc2nc(NCC3CC3)nc3ccsc23)c1OC | i | ? | 23µM* | 12µM* | -101*
Cc1ccc(-n2c(=O)c3sccc3n(CC(=O)NCc3ccco3)c2=O)cc1 | i | i | 17% | -4% | 7
Cc1ccc(Nc2nc(N)c([N+](=O)[O-])c(NCc3ccco3)n2)cc1C | 23µM* | 12µM* | -25% | ? | -71*
Cc1cc(=O)[nH]c(N/N=C/c2c(C)nn(-c3ccccc3)c2C)n1 | i | i | 0% | 4% | -15
COc1ccc(C2OCC(C)([N+](=O)[O-])CO2)cc1 (stereo not drawn) | i | i | 1% | 11% | 8
O=C1c2cccc3cccc(c23)C(=O)N1CC1CCN(S(=O)(=O)c2ccc(F)cc2)CC1 | i | 9.2µM* | ? | 10% | -7
O=C1C2CC=CCC2C(=O)N1c1ccc(Cc2ccncc2)cc1 (stereo not drawn) | ? | 16µM* | -26% | -2% | ?
CCN(CC)CCN(C(=O)/C=C/c1cccs1)c1nc2ccc(Cl)cc2s1 | i | i | 13% | ? | 13
COC(=O)COc1cccc(NC(=O)c2cccs2)c1 | i | i | -11% | 0% | -53*
O=C1NC(=S)S/C1=C/c1ccc(N2CCOCC2)o1 | i | i | -18% | -29% | 12
CCn1c(=O)c2cc(S(=O)(=O)NCc3ccccc3)ccc2n(CC)c1=O | i | 15µM* | ? | ? | 28
O=C(c1ccc(-n2cncn2)c2ccoc12)N1CCOCC1 | i | i | 9% | 28% | 14
CCOCCCNC(=O)c1cc(=O)n(Cc2cccc(C)c2)c2ccccc12 | ? | 9.2µM* | -5% | -18% | 21
COc1cccc(/C=N/NC(=S)NC2CC3CCC2C3)c1OC (stereo not drawn) | i | i | 5% | -1% | 8
CC(=O)N1CCc2cc(S(=O)(=O)CCC(=O)Nc3ccc(Cl)cc3F)ccc21 | i | i | 1% | 2% | -7
CC(C)c1nc(SCC(=O)N2CC(=O)Nc3ccccc32)c2ccccc2n1 | ? | ? | ? | ? | -99*
N=c1n(CC(=O)c2ccc(Br)cc2)c2ccccc2n1Cc1ccccc1 | ? | ? | -23% | -7% | -101*
COc1cccc(/C=N/NC(=O)c2ccoc2C)c1O | ? | i | ? | 9.2µM* | 263
CCc1ccccc1N1C(=O)N(Cc2ccc(C#N)cc2)c2ccccc2S1(=O)=O | i | i | nt | nt | nt
FC(F)Oc1ccc(-n2cc(-c3ccccc3)[n+]3c2CCCCC3)cc1 | 23µM* | i | -11% | -5% | -23
CCCCCC(=O)N1CCCCC1 | i | i | 23% | 16% | 9
Cc1ccc(Cl)cc1N1CCN(CC(=O)Nc2ccc(CN3CCCCC3)cc2)CC1 | ? | ? | 21µM* | 23µM* | -18
O=C(Nc1ccccc1)N1CC=C(c2ccc(F)cc2)CC1 | i | ? | -8% | -6% | 0
O=C(c1ccccc1)C1CN(c2ccccc2)CC1c1ccc(Cl)cc1 (stereo not drawn) | i | i | -1% | 2% | 12
SMILES | KB-3-1 tox | KB-V1 MDR tox | HT1080-NT tox | HT1080 IDH1KD tx | IL-1B inflam inh
Cc1cc(C(=O)NNC(=O)c2sccc2C)c(C)o1 | ? | i | -14% | -6% | -6
COc1cc(C(=O)NC2(C(F)(F)F)C(=O)NC(C)=C2C#N)cc(OC)c1OC (stereo not drawn) | i | i | nt | nt | nt
O=C(/C=C/c1cn(CC(O)CN2CCCCCC2)c2ccccc12)c1ccc(Br)cc1 (stereo not drawn) | i | i | nt | nt | nt
CC(C)CNc1ncnc2c1ncn2[C@H]1CN(Cc2ccc(-c3ccccc3)cc2)C[C@@H](CO)O1 | ? | ? | 18µM* | ? | -27
Cc1ccccc1NC(=O)Cn1cc(C(=O)c2ccco2)c2ccccc21 | i | i | nt | nt | nt
CN(C(=O)COC(=O)c1cccc(Cl)c1)C1CCS(=O)(=O)C1 (stereo not drawn) | i | i | -2% | 0% | 3
CC[n+]1c(/C=C(\C)OC)sc2ccccc21 | i | i | 20% | 11% | -21
COc1ccc(/C=C/C(=O)c2nc3ccccc3n2CC(=O)c2ccc(OC)cc2)cc1 | i | 23µM* | -3% | -8% | -27
Cc1ccc2c(c1)c1c(c(=O)n(-c3ccccc3C)c(=O)n1Cc1cccc(F)c1)n2C | ? | i | nt | nt | nt
O=C(c1cc(N2C(=O)C3C4CCC(C4)C3C2=O)ccc1Cl)N1CCN(c2ccccc2F)CC1 (stereo not drawn) | ? | 4.1µM* | -6% | -2% | 9
CC1Sc2ccc(C(=O)Nc3ccccc3OC(F)F)cc2NC1=O (stereo not drawn) | i | ? | 19% | 14% | 18
Fc1ccc(-n2cc(CNCCc3cccnc3)c(-c3ccccc3Cl)n2)cc1 | ? | ? | 21µM* | ? | -76*
O=C(Nc1ccc(Nc2ccccc2)cc1)c1ccc(Cl)c([N+](=O)[O-])c1 | i | i | -26% | ? | -11
Cc1ccc(NC(=O)C(=Cc2ccc(C(=O)O)cc2)C(=O)Nc2ccc(C)cc2C)c(C)c1 | ? | ? | 15µM* | 12µM* | -100*
S=C(NN=Cc1ccccn1)N(Cc1ccccn1)Cc1ccccn1 | 6.5µM* | ? | -21% | ? | 59
Cc1ccc(S(=O)(=O)Nc2ccc(C(OC(=O)c3ccccc3[N+](=O)[O-])(C(F)(F)F)C(F)(F)F)cc2)cc1 | ? | 3.7µM* | -13% | ? | -88*
CCOC(=O)N1CCN(S(=O)(=O)c2ccc(OCC)cc2)CC1 | i | 16µM* | 2% | 12% | 12
Cc1cc(NC(=O)CN(C)S(=O)(=O)c2ccc3c(c2)CCCC(=O)N3)ccc1Br | ? | 16µM* | nt | nt | nt
Cc1ccc(S(=O)(=O)NCc2ccc(C(=O)N3CCN(Cc4ccccc4)CC3)cc2)cc1 | 23µM* | ? | ? | -19% | -79*
O=C(Cc1csc(-c2ccccc2)n1)Nc1ccc(C(F)(F)F)cc1 | i | i | -7% | -7% | 10
CC(=O)Oc1ccc2c(=O)c(Oc3ccccc3)coc2c1OC(C)=O | ? | 13µM* | 1% | -6% | 24
